In the supplement of paper PMC11219838:
A number with no mark means an inactive call.

System: Caenorhabditis elegans L1 (N2)
Experiment: survival and reproduction score of C. elegans L1 (0: 0-10 living worms, 1: 11-20, 2: 21-50, 3: >50, 4: overgrown) (score 0-4); higher = more worms, less nematicidal, active = 1 or less; extreme values may be limits of the assay
Conditions: 60 µM; 6 days; temperature: 20 °C
Procedure, shortened: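 Worm survival and reproduction were recorded as an ordinal score of living worms per well, read under a dissection microscope. Each 96-well well held about 20 synchronized C. elegans N2 L1s with E. coli HB101 in liquid NGM and compound at 60 µM final (0.6% v/v DMSO), sealed and shaken at 200 rpm, 20 °C, for 6 days. Scores ranged from 0 (0–10 worms) to 4 (overgrown, starved) and were the mean of two biological replicates.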

Question: With `Clc1ccc(OCc2nc(-c3ccc4c(c3)OCO4)no2)cc1` as the molecule, how does the “survival and reproduction score” value read?
Answer: 4

Question: How did the “survival and reproduction score” value turn out when `COc1cccc(-c2noc(-c3cc(C)ccc3C)n2)c1` was run?
Answer: 4

Question: Which “survival and reproduction score” value does the source give for `COc1ccc(-c2noc(-c3ccc(C)c(Cl)c3)n2)cc1` here?
Answer: 4

Question: With `Brc1ccc(-c2noc(-c3cccs3)n2)o1` as the molecule, how does the “survival and reproduction score” value read?
Answer: 0 (active)

Question: How did the “survival and reproduction score” value turn out when `COc1cccc(-c2nnc(SCc3ccccc3)o2)c1` was run?
Answer: 4

Question: For `c1ccc(-c2nnc(SCc3cccnc3)o2)cc1`, which “survival and reproduction score” value is on record?
Answer: 4

Question: How did the “survival and reproduction score” value turn out when `O=C(Nc1ccc(-c2noc(COc3ccccc3)n2)cc1)c1ccc(F)cc1` was run?
Answer: 1 (active)

Question: `CCn1cc(C(=O)CSc2nnc(-c3ccccc3)o2)c2ccccc21` was tested. Which “survival and reproduction score” value did it give?
Answer: 4

Question: For `CCCc1nnc(SCc2nnc(-c3ccccc3)o2)o1`, which “survival and reproduction score” value is on record?
Answer: 4

Question: With `COc1ccc(-c2noc(COc3ccc(C(C)(C)C)cc3Br)n2)cc1` as the molecule, how does the “survival and reproduction score” value read?
Answer: 4

Question: With `O=C(CSc1nnc(-c2ccc(Cl)cc2Cl)o1)N1CCCCC1` as the molecule, how does the “survival and reproduction score” value read?
Answer: 4

Question: `COc1cccc(OCc2nc(-c3cccc(Br)c3)no2)c1` was tested. Which “survival and reproduction score” value did it give?
Answer: 4

Question: Which “survival and reproduction score” value does the source give for `Clc1cccc(-c2nc(-c3ccccc3Cl)no2)c1` here?
Answer: 4

Question: How did the “survival and reproduction score” value turn out when `CC(C)(C)NC(=O)c1ccccc1-c1nc(-c2ccccc2)no1` was run?
Answer: 4

Question: `CCOc1cc(-c2noc(-c3ccncc3)n2)ccc1OC` was tested. Which “survival and reproduction score” value did it give?
Answer: 4

Question: Which “survival and reproduction score” value does the source give for `O=C(CSc1nnc(-c2ccco2)o1)Nc1ccc(Br)cc1` here?
Answer: 4

Question: `CCOC(=O)c1c(NC(=O)CSc2nnc(-c3ccc(Cl)cc3)o2)sc(C)c1C` was tested. Which “survival and reproduction score” value did it give?
Answer: 4

Question: `COc1ccc(NC(=O)CSc2nnc(-c3ccccc3C)o2)cc1` was tested. Which “survival and reproduction score” value did it give?
Answer: 4

Question: For `CCn1c(SCc2nnc(-c3ccccc3)o2)nnc1-c1ccco1`, which “survival and reproduction score” value is on record?
Answer: 4

Question: With `Cc1ccccc1CSc1nnc(-c2ccco2)n1C` as the molecule, how does the “survival and reproduction score” value read?
Answer: 2

Question: How did the “survival and reproduction score” value turn out when `COc1ccc(-c2nnc(SCC(=O)N3CC(C)CC(C)C3)o2)cc1` (stereo not drawn) was run?
Answer: 4

Question: How did the “survival and reproduction score” value turn out when `Clc1ccc(OCc2nc(-c3ccc(Br)o3)no2)cc1` was run?
Answer: 3.5

Question: How did the “survival and reproduction score” value turn out when `Cc1ccc(-c2noc(-c3cccc(Br)c3)n2)cc1` was run?
Answer: 4

Question: Which “survival and reproduction score” value does the source give for `Cc1ccccc1CSc1nnc(-c2ccncc2)o1` here?
Answer: 4

Question: Which “survival and reproduction score” value does the source give for `Cc1ccccc1CSc1nnc(-c2ccccc2Cl)o1` here?
Answer: 4

Question: For `Cn1cc(C(=O)CSc2nnc(-c3ccccc3)o2)c2ccccc21`, which “survival and reproduction score” value is on record?
Answer: 0 (active)

Question: For `CCOc1ccccc1-c1nc(-c2ccc(Cl)cc2)no1`, which “survival and reproduction score” value is on record?
Answer: 4

Question: For `COc1ccc(Cl)cc1-c1nnc(SCC(=O)Nc2nccs2)o1`, which “survival and reproduction score” value is on record?
Answer: 4

Question: Which “survival and reproduction score” value does the source give for `COc1ccc(-c2nnc(SCC(=O)Nc3ccccc3C(C)C)o2)cc1` here?
Answer: 4

Question: With `Brc1ccc(-c2noc(-c3ccc4c(c3)OCO4)n2)cc1` as the molecule, how does the “survival and reproduction score” value read?
Answer: 4

Question: Which “survival and reproduction score” value does the source give for `Cc1cc(OCc2nc(-c3ccccn3)no2)ccc1Br` here?
Answer: 4

Question: How did the “survival and reproduction score” value turn out when `Clc1ccccc1OCc1nc(-c2cccs2)no1` was run?
Answer: 4

Question: For `Cc1ccc(CSc2nnc(-c3cccc(Br)c3)o2)c(C)c1`, which “survival and reproduction score” value is on record?
Answer: 4

Question: Which “survival and reproduction score” value does the source give for `Ic1ccc(CSc2nnc(-c3ccco3)o2)cc1` here?
Answer: 3.5

Question: `O=C(Nc1cccc(-c2noc(COc3ccccc3)n2)c1)c1cccs1` was tested. Which “survival and reproduction score” value did it give?
Answer: 4

Question: `Clc1ccccc1-c1nc(-c2ccc3c(c2)OCO3)no1` was tested. Which “survival and reproduction score” value did it give?
Answer: 4

Question: For `Cc1nc(CSc2nnc(-c3ccccc3)o2)cs1`, which “survival and reproduction score” value is on record?
Answer: 4

Question: Which “survival and reproduction score” value does the source give for `Fc1ccc(OCc2nc(-c3ccc(Cl)cc3)no2)cc1` here?
Answer: 4
